Results: PubChem BioAssay
For some assays here: Results with a measured potency or affinity are listed apart. Active and inactive are the calls of the source. Unless noted, no rule for the calls is given here.

Experiments:
[1] = antimalarial activity against Dd2 strain (AID 2302;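 active = growth inhibition above 50% at the single 2 µM test dose, taken to imply half-maximal potency below 2 µM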;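 also: 0% = DMSO untreated growth and 100% = chloroquine plus artemisinin killed control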); conditions: P. falciparum Dd2 in RBCs, LDH growth readout, 72 h; at 2 µM; stronger effect = higher value
[2] = human hepatoma cell viability loss – ATP luminescence, cytotoxicity control for P. falciparum antimalarial project, primary screen (AID 2303;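 active = inhibition above 50%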;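 also: 0% = DMSO wells and 100% = digitonin-killed cells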); conditions: HepG2 viability, 24-48 h, at 10 µM, stronger effect = higher value
[3] = biological target: L-lactate dehydrogenase (Plasmodium falciparum (isolate CDC / Honduras)) (UniProt Q27743); experiment: PfLDH activity inhibition – cell lysate, 3D7 strain, counter-screen for P. falciparum growth inhibition project (AID 2304);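 also: 0% = vehicle and 100% = reference inhibitor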; conditions: P. falciparum 3D7 crude extract, LDH APAD/NBT absorbance; at 2 µM; stronger effect = higher value
[4] = inhibition of 3D7 malaria parasite growth – strain 3D7 (AID 2306);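 also: 0% = DMSO wells and 100% = chloroquine plus artemisinin control wells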; conditions: P. falciparum 3D7 erythrocytic growth, LDH absorbance, 72 h; at 2 µM; stronger effect = higher value
[5] = biological target: Calcium-dependent protein kinase 1 (Plasmodium falciparum (isolate 3D7)) (UniProt P62344); experiment: PfCDPK1 kinase inhibitors, biochemical, TCAMS library (AID 1159585; cut-off not given, nearly all actives have IC50 up to about 0.98 µM;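 also: inhibitors leave more ATP so luminescence rises with inhibition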); conditions: recombinant PfCDPK1, Kinase-Glo ATP depletion luminescence
[6] = biological target: Plasmodium falciparum protein kinase 6 (PK6, PF3D7_1337100) (UniProt Q8IDW1); experiment: PfPK6 kinase inhibitors, biochemical, TCAMS library (AID 1159586); conditions: recombinant PfPK6, Kinase-Glo ATP depletion luminescence
[7] = biological target: Protein kinase 7 (PK7), Plasmodium falciparum 3D7 (PF3D7_0213400) (UniProt Q7YTF7); experiment: inhibition of Plasmodium PK7 catalytic activity – biochemical, TCAMS antimalarial set, Kinase-Glo luminescence (AID 1159587); conditions: recombinant PfPK7, Kinase-Glo ATP depletion luminescence
[8] = biological target: Calcium-dependent protein kinase 4 (Plasmodium falciparum (isolate 3D7)) (UniProt Q8IBS5); experiment: PfCDPK4 kinase inhibitors, biochemical, TCAMS library (AID 1159588; cut-off not given, nearly all actives have IC50 up to about 0.91 µM); conditions: recombinant PfCDPK4, Kinase-Glo ATP depletion luminescence
Sequence of Calcium-dependent protein kinase 4 (Plasmodium falciparum (isolate 3D7)) (Q8IBS5 whole entry, looked up): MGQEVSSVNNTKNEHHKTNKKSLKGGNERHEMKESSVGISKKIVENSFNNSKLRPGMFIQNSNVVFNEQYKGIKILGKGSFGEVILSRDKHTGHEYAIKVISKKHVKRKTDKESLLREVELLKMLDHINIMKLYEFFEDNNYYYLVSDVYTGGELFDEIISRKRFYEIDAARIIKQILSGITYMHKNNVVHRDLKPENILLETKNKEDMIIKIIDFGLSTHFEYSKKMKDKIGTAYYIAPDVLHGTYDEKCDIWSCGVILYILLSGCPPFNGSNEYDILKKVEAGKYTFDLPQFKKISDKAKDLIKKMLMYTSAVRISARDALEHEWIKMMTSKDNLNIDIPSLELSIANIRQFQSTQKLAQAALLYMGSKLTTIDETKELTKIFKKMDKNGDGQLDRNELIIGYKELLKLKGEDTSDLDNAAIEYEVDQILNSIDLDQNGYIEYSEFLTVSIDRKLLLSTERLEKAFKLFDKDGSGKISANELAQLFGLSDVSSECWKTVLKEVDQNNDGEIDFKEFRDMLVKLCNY

Sequence of Protein kinase 7 (PK7), Plasmodium falciparum 3D7 (PF3D7_0213400) (Q7YTF7 1-343): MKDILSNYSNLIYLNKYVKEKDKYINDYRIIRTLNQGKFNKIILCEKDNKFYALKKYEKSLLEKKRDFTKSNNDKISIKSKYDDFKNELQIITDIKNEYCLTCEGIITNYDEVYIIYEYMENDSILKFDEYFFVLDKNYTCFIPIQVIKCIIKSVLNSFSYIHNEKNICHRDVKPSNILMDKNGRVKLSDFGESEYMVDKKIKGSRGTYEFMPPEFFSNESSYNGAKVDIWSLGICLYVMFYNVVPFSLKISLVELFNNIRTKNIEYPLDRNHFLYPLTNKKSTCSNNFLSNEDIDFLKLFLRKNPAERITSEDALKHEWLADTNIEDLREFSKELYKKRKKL
Sequence of Calcium-dependent protein kinase 1 (Plasmodium falciparum (isolate 3D7)) (P62344 whole entry, looked up): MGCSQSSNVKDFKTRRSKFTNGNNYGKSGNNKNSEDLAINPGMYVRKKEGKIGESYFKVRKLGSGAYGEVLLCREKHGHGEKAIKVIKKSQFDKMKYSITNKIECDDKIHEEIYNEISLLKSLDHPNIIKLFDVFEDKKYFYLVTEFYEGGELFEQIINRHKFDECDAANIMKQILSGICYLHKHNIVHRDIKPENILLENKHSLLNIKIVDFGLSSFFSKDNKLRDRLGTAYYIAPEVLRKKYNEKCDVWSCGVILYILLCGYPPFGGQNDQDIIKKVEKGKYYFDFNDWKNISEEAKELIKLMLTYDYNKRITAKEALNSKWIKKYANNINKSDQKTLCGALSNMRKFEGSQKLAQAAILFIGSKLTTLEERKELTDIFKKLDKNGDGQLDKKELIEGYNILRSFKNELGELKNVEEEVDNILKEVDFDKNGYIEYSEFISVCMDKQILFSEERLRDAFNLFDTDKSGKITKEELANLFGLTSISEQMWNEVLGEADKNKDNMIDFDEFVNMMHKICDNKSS
Sequence of L-lactate dehydrogenase (Plasmodium falciparum (isolate CDC / Honduras)) (Q27743 whole entry, looked up): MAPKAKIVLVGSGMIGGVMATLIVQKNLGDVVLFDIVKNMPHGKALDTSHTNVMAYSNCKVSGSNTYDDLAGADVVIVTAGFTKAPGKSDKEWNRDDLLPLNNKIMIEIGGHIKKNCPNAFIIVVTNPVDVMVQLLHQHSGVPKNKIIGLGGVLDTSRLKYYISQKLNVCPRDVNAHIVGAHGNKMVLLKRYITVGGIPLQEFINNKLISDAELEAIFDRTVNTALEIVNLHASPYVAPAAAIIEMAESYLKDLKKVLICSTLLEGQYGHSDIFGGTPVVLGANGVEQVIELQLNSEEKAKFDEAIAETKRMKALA
Sequence of Plasmodium falciparum protein kinase 6 (PK6, PF3D7_1337100) (Q8IDW1 1-305): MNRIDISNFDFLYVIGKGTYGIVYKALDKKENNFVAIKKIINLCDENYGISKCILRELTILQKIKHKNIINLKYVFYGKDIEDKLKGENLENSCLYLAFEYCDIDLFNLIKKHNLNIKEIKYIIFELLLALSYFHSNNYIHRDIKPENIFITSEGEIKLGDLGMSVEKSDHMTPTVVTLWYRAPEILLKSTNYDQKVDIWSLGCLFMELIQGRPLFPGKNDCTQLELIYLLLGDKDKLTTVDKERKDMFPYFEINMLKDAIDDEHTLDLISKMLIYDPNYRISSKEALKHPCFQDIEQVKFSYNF

Cc1cc(=O)c(-c2ccc(Oc3cccc(Cl)c3)cc2)c(C)[nH]1
inactive: inhibition [2] 23% | inhibition [3] 0% | outcome [5] | outcome [6] | outcome [7] | outcome [8]
active: growth inhibition [1] 89% | growth inhibition [4] 95%

Cc1cc(N2CCN(CC3CCN(C)CC3)CC2)nc(Nc2ccc(Cl)cc2)n1
active: growth inhibition [1] 89% | growth inhibition [4] 99%
inactive: inhibition [2] 20% | inhibition [3] -6% | outcome [5] | outcome [6] | outcome [7] | outcome [8]

CCCCC(=O)Nc1nc2ccc([N+](=O)[O-])cc2s1
active: growth inhibition [1] 69% | growth inhibition [4] 91%
inactive: inhibition [2] 9% | inhibition [3] -5% | outcome [5] | outcome [6] | outcome [7] | outcome [8]

COc1ccc2c(NN=Cc3ccc(F)cc3)ccnc2c1
active: growth inhibition [1] 99% | growth inhibition [4] 100%
inactive: inhibition [2] 14% | inhibition [3] -4% | outcome [5] | outcome [6] | outcome [7] | outcome [8]

CCOc1ccc(C(=O)N2CCOC(CCN3CCC4(CCc5ccccc54)CC3)(c3ccc(Cl)c(Cl)c3)C2)cc1 (configuration not stated)
active: growth inhibition [4] 81%
inactive: growth inhibition [1] 25% | inhibition [2] 25% | inhibition [3] 1% | outcome [5] | outcome [6] | outcome [7] | outcome [8]

O=S(=O)(Nc1ccc2nccc(N3CCNCC3)c2c1)c1ccc2c(Cl)cccc2c1
active: growth inhibition [4] 100%
inactive: growth inhibition [1] 2% | inhibition [2] 11% | inhibition [3] -2% | outcome [5] | outcome [6] | outcome [7] | outcome [8]

O=C(NC1CCCc2ccccc21)C1CCCN(C(=O)c2ccc(O)c(-c3ccc(Cl)c(Cl)c3)c2)C1 (configuration not stated)
inactive: inhibition [2] -3% | inhibition [3] -8% | outcome [5] | outcome [6] | outcome [7] | outcome [8]
active: growth inhibition [1] 54% | growth inhibition [4] 88%

COC(=O)c1cccc(CNCc2cccc(-c3ccc(-c4nc5c(C)cccc5[nH]4)s3)c2)c1
active: growth inhibition [1] 65% | growth inhibition [4] 103%
inactive: inhibition [2] -4% | inhibition [3] 1% | outcome [5] | outcome [6] | outcome [7] | outcome [8]

COc1ccc(CNCc2ccc(-c3ccc(-c4nc5c(C)cccc5[nH]4)cc3)cc2)cc1
active: growth inhibition [1] 97% | inhibition [2] 53% | growth inhibition [4] 101%
inactive: inhibition [3] 2% | outcome [5] | outcome [6] | outcome [7] | outcome [8]

Cc1ccc(C(=O)Nc2cc(S(=O)(=O)N3CCCC3)ccc2OCC(F)(F)F)cc1
inactive: growth inhibition [1] 3% | inhibition [2] -2% | inhibition [3] 3% | outcome [5] | outcome [6] | outcome [7] | outcome [8]
active: growth inhibition [4] 93%

Cc1ccccc1NC1=NC(=S)N(c2cccc(C(F)(F)F)c2)C12CCC(C(C)(C)C)CC2 (configuration not stated)
inactive: growth inhibition [1] 25% | inhibition [2] 9% | inhibition [3] 5% | outcome [5] | outcome [6] | outcome [7] | outcome [8]
active: growth inhibition [4] 95%

Cc1cc(OCCCN2CCCCC2C)ccc1NC(=O)COc1ccc(Cl)cc1C(=O)c1cc(Cl)cc(C#N)c1 (configuration not stated)
inactive: growth inhibition [1] 14% | inhibition [2] 23% | inhibition [3] -2% | outcome [5] | outcome [6] | outcome [7] | outcome [8]
active: growth inhibition [4] 91%

O=c1ccccn1CCCC1CCCCN1 (configuration not stated)
active: growth inhibition [4] 96%
inactive: growth inhibition [1] -1% | inhibition [2] -1% | inhibition [3] 0% | outcome [5] | outcome [6] | outcome [7] | outcome [8]

CN(C(=O)Cc1ccc(Cl)cc1)C1CCN(CCCCCNC(=O)/C=C/c2ccc(Cl)c(Cl)c2)CC1
inactive: growth inhibition [1] 16% | inhibition [3] -6% | outcome [5] | outcome [6] | outcome [7] | outcome [8]
active: inhibition [2] 69% | growth inhibition [4] 83%

COc1ccc2ncc(F)c(CCN3CCC(NCc4cc(Br)c5c(c4)OCCO5)CC3)c2n1
active: growth inhibition [1] 94% | growth inhibition [4] 100%
inactive: inhibition [2] 26% | inhibition [3] -2% | outcome [5] | outcome [6] | outcome [7] | outcome [8]

CCN(CC)c1ccc(-c2nc3ncc(Cl)cc3[nH]2)cc1
active: growth inhibition [1] 85% | growth inhibition [4] 85%
inactive: inhibition [2] 16% | inhibition [3] -5% | outcome [5] | outcome [6] | outcome [7] | outcome [8]

CN1CCN(c2ccnc3ccc(NC(=O)Nc4ccc(-c5ccncc5)c(C#N)c4)cc23)CC1
active: growth inhibition [1] 99% | growth inhibition [4] 101%
inactive: inhibition [2] 32% | inhibition [3] -3% | outcome [5] | outcome [6] | outcome [7] | outcome [8]

O=C(Nc1ccc(C(=O)OC[C@@H]2CCCN3CCCC[C@H]23)cc1)c1ccc(Cl)c(Cl)c1
active: growth inhibition [4] 99%
inactive: growth inhibition [1] 37% | inhibition [2] 20% | inhibition [3] 0% | outcome [5] | outcome [6] | outcome [7] | outcome [8]

Nc1nc2c(c(=O)[nH]1)-c1cccc(Br)c1CC2
active: inhibition [2] 66% | growth inhibition [4] 97%
inactive: growth inhibition [1] -3% | inhibition [3] 0% | outcome [5] | outcome [6] | outcome [7] | outcome [8]
